Screening data as filed in PubChem.
D1 antag: antagonists of human D1 dopamine receptor; P21728; HEK293 TREx D1 cells, calcium flux, dopamine EC80; active compounds read low; activity change, negative = inhibition, % at 10 µM; actives 3.2% (n = 360,000); AID 504652; in the data active = activity change below about -30%; note: % is set by controls: 0 for no effect and ±100 for the full control effect
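Allosteric or orthosteric antagonism assessed as attenuation of the calcium response to EC80 dopamine, added 180 s after compound, in induced HEK293 Trex D1 cells loaded with no-wash calcium dye.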
D1 ag: agonists of human D1 dopamine receptor; activation, % at 2 µM; HEK293 T-REx D1 cells, calcium flux, agonist mode; actives 1% (n = 360,000); P21728; note: 0% is about no effect
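Agonism was scored from calcium flux recorded over 180 s (1 read/s) after pintool compound addition, following a 10-cycle baseline. Cells were inducible force-coupled HEK293 TREx D1, plated overnight at 30 C and loaded with no-wash calcium dye.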
TRHR PAM: allosteric enhancers of human TRH receptor. TRHR cells, fluo-8 calcium fluorescence, EC20 TRH enhancement. enhancement, % at 2 µM. AID 493056. actives 0.66% (n = 360,000). P34981; in the data active = enhancement above about 30%; note: 0% is about no effect
Target sequence (P34981 whole entry, looked up): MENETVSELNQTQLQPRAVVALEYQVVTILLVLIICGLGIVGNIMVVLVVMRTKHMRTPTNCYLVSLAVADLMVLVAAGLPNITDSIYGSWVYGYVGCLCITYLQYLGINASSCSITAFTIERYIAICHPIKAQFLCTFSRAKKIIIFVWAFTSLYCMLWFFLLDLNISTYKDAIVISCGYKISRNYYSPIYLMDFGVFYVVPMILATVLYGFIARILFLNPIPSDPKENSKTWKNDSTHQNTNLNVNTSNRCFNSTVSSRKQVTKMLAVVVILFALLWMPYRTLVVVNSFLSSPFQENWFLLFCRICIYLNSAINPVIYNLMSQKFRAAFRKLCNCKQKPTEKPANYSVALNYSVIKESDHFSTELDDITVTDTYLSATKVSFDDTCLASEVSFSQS
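TRHR-expressing cells loaded with fluo-8 calcium dye were read kinetically (ex 480/em 530) during compound addition, then stimulated with an EC20 of TRH (10 nM final). Enhancement of the Gq-mediated intracellular calcium response was scored.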
TRHR ag: agonists of human TRH receptor; P34981; TRHR cells, calcium flux fluo-8, FDSS agonist mode; activation, % at 2 µM; actives 0.18% (n = 360,000); AID 493084; note: 0% is about no effect
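Fluo-8-loaded TRHR cells; 10 s baseline, compound added, kinetic Ca2+ fluorescence read 1/s, agonist mode.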
D1 PAM: enhances dopamine response at the human D1 receptor. P21728. HEK293 TREx D1 cells, calcium flux, dopamine EC20 potentiation. potentiation, % at 10 µM. actives 0.036% (n = 360,000). AID 504651; in the data active = potentiation above about 30%; note: 0% is about no effect
Active calls of the source: *; ! = a repeat was not active. In the library only some 4.6% were active in any assay of this set; here they are far more common. Cut-off read from the data, not from the text of the source, unless noted: active = activation above about 30%; inactive = the rest.

SMILES | D1 antag | D1 ag | TRHR PAM | TRHR ag | D1 PAM
COCCOC(=O)c1c(C)oc2ccc(NS(=O)(=O)c3ccc(C)cc3)cc12 | -8 | 11 | 3 | 0 | 2
Cc1ccc(NC(=O)c2cc(-c3cccs3)nc3ccccc23)nc1 | -48* | 1 | -2 | -1 | -11
CC(C(=O)NCC1CCCO1)n1cccc1C(=O)c1ccccc1 (stereo unspecified) | -31* | 1 | 9 | -1 | -2
Cc1ccc(Cn2ncc3c4sc(C)cc4n(C)c3c2=O)cc1 | -9 | 1 | 0 | 2 | -7
Cc1ccc(S(=O)(=O)NC(C(=O)Oc2ccc3c(C(F)(F)F)cc(=O)oc3c2)c2ccccc2)cc1 (stereo unspecified) | -9 | 57* | 9 | 13 | -6
CCN(CC)c1ccc(NC(=O)C2CCN(c3nnc(-n4cccc4)s3)CC2)c(C)c1 | -38* | 0 | -2 | -1 | 0
COc1ccc(NC(=O)CC2C(=O)N(c3ccc(F)cc3)C(=O)N2CCc2sccc2C)cc1 (stereo unspecified) | -3 | 4 | 1 | 1 | -3
Cc1cc(CNC(=O)c2cccc([N+](=O)[O-])c2C)c2ccccc2n1 | -46* | 26 | 4 | 0 | -7
O=c1c2c3c(sc2nnn1Cc1ccc(F)cc1)CCCC3 | -2 | -1 | -5 | 0 | 0
CCC(=O)c1ccc(OCC(O)CNCCc2ccc(Cl)cc2)cc1 (stereo unspecified) | -15 | 62* | 15 | 6 | -6
O=C(NCCCN1CCN(c2cccc(Cl)c2)CC1)c1sc2ncccc2c1-n1cccc1 | -35* | 2 | -4 | 0 | -5
Cc1ccc(NC(=S)N(CCCN2CCOCC2)Cc2ccco2)cc1C | 8 | -1 | -1 | 1 | 0
CNc1nc(Oc2ccc(=O)n(C)n2)nc(N2CCOCC2)n1 | -31*! | 2 | 7 | 1 | -10
CC(=O)c1cn(CCOc2cc(C)ccc2C)c2ccccc12 | -14 | 12 | -13 | 0 | -10
CCc1ccc(C(=O)NC(=S)NCc2cccnc2)cc1 | -35* | 3 | -3 | -2 | -9
O=C(Nc1nnc(-c2ccccc2)o1)Nc1ccc(F)cc1F | -31* | 3 | -1 | 1 | -2
Cc1c(NC(=O)c2cc([N+](=O)[O-])ccc2N2CCOCC2)cccc1-c1nc2ccccc2o1 | 9 | 2 | 2 | -1 | -3
CC(=O)c1ccc(NC(=O)C(Cc2ccccc2)NS(=O)(=O)c2ccc3c(c2)CCC(=O)N3)cc1 (stereo unspecified) | -11 | 1 | 1 | 0 | 3
COc1ccc(/C=C2\SC(=O)N(CCCC(=O)Nc3ccc(C(=O)O)cc3)C2=O)cc1OC | 4 | 0 | 8 | -1 | 0
CCOC(=O)c1cc2sccc2n1CC(=O)Nc1ccc(OC)cc1OC | -39* | 7 | 20 | 0 | -3
Cc1cc2oc(=O)c(CC(=O)NCCc3ccccc3F)c(C)c2c2occ(C(C)(C)C)c12 | -16 | 3 | 4 | 1 | 0
O=[N+]([O-])c1ccc(-c2nn(-c3ccccc3)cc2/C=N/n2c(-c3ccncc3)n[nH]c2=S)cc1 | -10 | 0 | 5 | 0 | 2
CCOC(=O)c1sc(NC(=O)CSc2n[nH]c(-c3ccccc3)n2)c(C#N)c1C | -36* | 26 | -6 | 0 | -2
CCC(C)c1ccc(C(C)NC(=S)NCc2ccc(F)cc2)cc1 (stereo unspecified) | -14 | 21 | 0 | 3 | -4
CCc1ccc(/C=C2/Sc3ccccc3N(CC(=O)NCCCN3CCOCC3)C2=O)cc1 | -52* | 9 | 8 | 5 | -6
O=C(NCC(c1cccnc1)N1CCN(Cc2ccccc2)CC1)C(=O)Nc1cccc(F)c1 (stereo unspecified) | 12 | 15 | -2 | 0 | -1
CCCCNC(=O)c1ccc2c(=O)n(-c3ccccc3)c(=O)[nH]c2c1 | -64* | 1 | 0 | 0 | -2
CCCCn1c(N)c(N(CC(C)C)C(=O)c2oc3ccc(OCC)cc3c2C)c(=O)[nH]c1=O | 1 | 2 | 5 | 0 | -3
Cc1cccc(OCC(=O)Nc2ccc(-c3nc4ccccc4o3)cc2)c1C | 8 | 4 | 31* | 3 | -1
CCOc1cc(CNc2ccc(O)cc2)ccc1OCc1ccc(Cl)cc1 | -30* | 2 | 8 | 0 | -7
